# Source: PubChem BioAssay
# This is a sample that favours compounds with a hit; in the whole collection about 3.5% have one here.
# MITF primary – MITF inhibitors, primary screen, biochemical, AlphaScreen, human. inhibition, % at 2.6 µM. 0.91% of 650,000 active. AlphaScreen MITF homodimerization, bead proximity signal. Microphthalmia-associated transcription factor (Homo sapiens), O75030. AID 1259374, 2018; in the data active means inhibition above about 50%;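 further: 0% = vehicle wells with protein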
# GPR151 activ – activators of human GPR151, primary screen, cell-based, PathHunter beta-arrestin, luminescence; PathHunter beta-arrestin GPR151 cells; 1% of 650,000 active; AID 1508602, 2020; activation, % at 11.2 µM; G-protein coupled receptor 151 (Homo sapiens), Q8TDV0; in the data active means activation above about 4.9%;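 further: 0% = median of compound wells and 100% = cells with positive control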
# FBW7 act – FBW7 E3 ligase activators, primary screen, biochemical, AlphaScreen, human. F-box/WD repeat-containing protein 7 (Homo sapiens), Q969H0. normalized activity (activation), % at 26.1 µM. 0.13% of 650,000 active. AlphaScreen FBW7–phospho-cyclin E peptide binding, activator screen; in the data active means normalized activity above about 1.9%;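 further: purified mutant Fbw7 with reduced substrate affinity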
# Target sequence (Q969H0 whole entry, looked up): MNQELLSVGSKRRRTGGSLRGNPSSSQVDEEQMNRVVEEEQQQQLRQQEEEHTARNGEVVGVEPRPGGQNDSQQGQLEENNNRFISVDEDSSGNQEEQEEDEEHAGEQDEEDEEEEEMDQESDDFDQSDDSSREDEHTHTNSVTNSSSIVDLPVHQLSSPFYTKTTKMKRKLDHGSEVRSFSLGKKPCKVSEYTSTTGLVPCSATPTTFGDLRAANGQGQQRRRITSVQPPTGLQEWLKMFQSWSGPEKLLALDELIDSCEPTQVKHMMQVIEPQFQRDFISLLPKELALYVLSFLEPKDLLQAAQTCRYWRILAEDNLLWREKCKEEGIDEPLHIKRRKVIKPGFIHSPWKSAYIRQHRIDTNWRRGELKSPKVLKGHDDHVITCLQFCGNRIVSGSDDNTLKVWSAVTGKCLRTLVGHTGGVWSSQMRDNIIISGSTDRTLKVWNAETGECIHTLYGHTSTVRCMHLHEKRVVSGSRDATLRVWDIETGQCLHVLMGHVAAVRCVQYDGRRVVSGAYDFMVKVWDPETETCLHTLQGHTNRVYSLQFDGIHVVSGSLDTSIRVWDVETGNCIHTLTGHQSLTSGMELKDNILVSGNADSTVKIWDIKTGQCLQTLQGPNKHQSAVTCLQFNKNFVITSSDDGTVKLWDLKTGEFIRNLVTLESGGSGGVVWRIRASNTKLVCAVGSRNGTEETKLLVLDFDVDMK
# TEAD-YAP inh – TEAD-YAP interaction inhibition, primary screen, TEAD-YAP interaction inhibitor project, luminescence, HEK-TIYL cells; inhibition, % at 9.12 µM; TEAD-Gal4/YAP UAS-luciferase luminescence; 1.4% of 640,000 active; AID 1259422, 2018; in the data active means inhibition above about 32%;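 further: 0% = median of test compound wells and 100% = reference inhibitor wells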
# GPR151 conf act – GPR151 activators, triplicate retest, confirmation, cell-based, PathHunter beta-arrestin, luminescence | activation, % at 11.2 µM | shares compounds with GPR151 activ | GPR151 PathHunter beta-arrestin cells, 90 min; % of EA-reagent control over plate median | 6,700 tested, under 10 active;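 active means mean percent activation across replicates above the confirmation screen cutoff of 4.91%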
# GPR119 ag – GPR119 activators in beta-arrestin cells, counter-screen for GPR151 activator project, cell-based, PathHunter beta-arrestin, luminescence, triplicate; shares compounds with GPR151 activ; 90 min; 0 = compound-well median, 100 = enzyme-acceptor control; activation, % at 11.2 µM; 0.3% of 6,700 active;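 active means mean percent activation in the counterscreen above 29.09%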;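 further: counterscreen on off-target GPR119 to flag nonselective hits from the GPR151 activator screen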
# * hit, by the source's call; . = not tested or not shown.
SMILES,MITF primary,GPR151 activ,FBW7 act,TEAD-YAP inh,GPR151 conf act,GPR119 ag
COc1cc(-c2cn3c(NC(=O)c4cccs4)c(C)nc3cn2)cc(OC)c1OC,-6,5.3*,0,-5,1,11
CC(C)NC(=O)c1cc(=O)[nH]c2ccc(S(=O)(=O)N3CCCC3)cc12,13,6.3*,1,9,0,-1
COc1cc(C(=O)Nc2nc(-c3cc4ccccc4o3)cs2)cc(OC)c1OC,8,-1,0,-1,.,.
CCc1ccc(CN2CCN(C(=O)c3ccccc3)CC2)cc1,24,0,0,-10,.,.
Clc1cc2c(c3ncccc13)OCN(Cc1ccco1)C2,33,-1,0,27,.,.
COc1ccc(C(O)C(C)c2nc3ccccc3n2C)cc1 (centres undefined),-6,6.3*,0,5,0,2
CC(=O)c1ccc(NC(=O)CSc2ncnc3c2cnn3-c2cccc(Cl)c2)cc1,3,-2,0,1,.,.
Cc1ccc(Cl)c2c1NC(=O)C21SCCS1,3,8.6*,0,-8,-1,2
Fc1ccc(OCc2nn3c(-c4ccncc4)nnc3s2)cc1,3,6.1*,-1,7,0,-6
CC(=O)Nc1ccc(S(=O)(=O)c2ccc(NC(C)=O)c([N+](=O)[O-])c2)cc1[N+](=O)[O-],15,7.5*,1,5,1,10
O=C(N/N=C/c1ccccc1F)c1ccc(Cl)cc1O,4,-1,0,3,.,.
Cc1nnc(SCC(=O)Nc2ccc(C)c([N+](=O)[O-])c2)s1,18,7.3*,0,9,-1,-6
O=C(NCCN1CCCC(O)C1)c1ccc(OC2CCN(C(=O)C3CC3)CC2)cc1 (centres undefined),14,-3,1,5,.,.
O=Cc1ccc(-c2nccnc2NS(=O)(=O)c2cccc(Cl)c2)cc1,8,5.0*,0,9,0,-6
COc1ccccc1C(=O)COC(=O)C1(C)CC1(Cl)Cl (centres undefined),-2,7.6*,0,-31,2,13
O=C(O)CCCN1C(=O)/C(=C\c2ccccc2)SC1=S,18,-1,1,25,.,.
CCC(Br)C(=O)NCCc1ccc(OC)c(OC)c1 (centres undefined),0,5.2*,0,4,-1,9
CC(=O)Nc1c(C(=O)c2ccc(Oc3ccccc3)cc2)oc2ccccc12,-13,7.4*,0,-1,2,7
O=C(c1ccc(S(=O)(=O)N2CCCCC2)cc1)N(Cc1ccccn1)c1nc2ccccc2s1,8,0,0,0,.,.
CCOC(=O)C1=C(CN2CCN(CC)CC2)NC(=O)NC1c1cc(C)ccc1C (centres undefined),-21,7.5*,0,-6,0,8
CCc1cccc(CC)c1-n1c(SCC(=O)NC)nnc1-c1cccnc1,-17,2,0,-9,.,.
CCOCCOC(=O)C1=C(C)Nc2ccc(C)cc2S1,9,13*,0,2,1,11
O=C1CC(C(=O)N2CCC3(CC2)CC3C(=O)NCCC2=CCCCC2)c2ccccc21 (centres undefined),-4,5.5*,0,-5,0,6
COc1ccccc1N(CC(=O)Nc1ccccc1C(=O)NCC(C)C)S(C)(=O)=O,3,13*,0,7,-1,-7
CC(C)[C@H](NC(N)=O)C(=O)Nc1ccc(I)cc1,6,5.9*,0,1,2,12
SMILES,MITF primary,GPR151 activ,FBW7 act,TEAD-YAP inh,GPR151 conf act,GPR119 ag
Nc1c(C(=O)Nc2ccc(Oc3ccccc3)cc2)sc2nc3c(c(-c4cccs4)c12)CCCC3,-11,0,0,-7,.,.
O=C(NCCc1ccc(Cl)cc1)C(=O)NCc1ccccc1,9,7.4*,0,5,0,16
COc1ccccc1OC(C)C(=O)Nc1cccc(C(=O)O)c1 (centres undefined),7,3,0,-5,.,.
COCCCNc1nccn2c(-c3ccccc3F)cnc12,-10,-2,0,8,.,.
Cc1nc2nc(NCc3ccccc3F)[nH]n2c(=O)c1C,-7,5.0*,0,3,0,0
O=C(C1c2ccccc2C(=O)N2CCc3ccccc3C12)N1CCN(C2CCCCC2)CC1 (centres undefined),-2,12*,0,4,0,-3
Cc1sc2nc(SCC(N)=O)[nH]c(=O)c2c1C,-2,0,0,-6,.,.
Cc1ccc(C)c(N2C(=O)CN(S(C)(=O)=O)CC2(C)C(=O)NC2CCCCCC2)c1 (centres undefined),12,0,0,3,.,.
Cc1ccccc1NC(=O)C(=O)NCC(c1ccc2c(c1)OCO2)N1CCN(C)CC1 (centres undefined),1,5.7*,0,-10,0,-5
COc1ccc(-c2[nH]ncc2CN2CCC3(CC2)CC3C(=O)N2CCCN(C)CC2)cc1 (centres undefined),2,0,0,-1,.,.
CCCCCN(C(=O)NC(=O)Nc1cccc2ccccc12)S(=O)(=O)c1ccccc1,7,0,0,7,.,.
CCOc1ccc(-c2n[nH]c(C)c2Oc2ccc(F)cc2)c(O)c1,-4,4.9*,0,1,0,-10
COc1cc(OC)c(CN2CCN(Cc3ccc4c(c3)OCO4)CC2)cc1Br,39,3,0,-5,.,.
COC(=O)C(C)n1c(=O)c2c(nc3n(-c4ccc(C)c(C)c4)c(C)c(C)n23)n(C)c1=O (centres undefined),4,5.3*,0,-1,0,4
Cc1ccc(C2CC(c3cccs3)=NN2C(=O)CSc2nnc(CNC(=O)c3cccc(C)c3)n2CCc2ccccc2)cc1 (centres undefined),-1,0,0,-9,.,.
O=C(CCCCCn1c(=S)[nH]c2ccccc2c1=O)NCc1ccco1,9,0,0,-4,.,.
Cc1cn2c(=O)c(C(=O)NOCc3cccc(C(F)(F)F)c3)cnc2s1,17,14*,0,-9,1,-3
CCOc1ccc(CCNS(=O)(=O)c2c(C)n[nH]c2C)cc1OCC,5,5.6*,0,6,0,8
COc1ccc(-c2noc(C3CCCN(C(=O)c4c(F)cccc4F)C3)n2)cc1OC (centres undefined),-10,2,0,9,.,.
COc1ccccc1OCCSc1nc(-c2ccccc2)cc(=O)[nH]1,21,0,0,-10,.,.
CCOC(=O)C(C)N1C(=O)S/C(=C/c2cc(Cl)cc(OC)c2O)C1=O (centres undefined),-5,6.7*,0,-5,0,-5
CC1CN(C(=O)Cn2c(C(F)(F)F)nc3ccccc32)CC(C)O1 (centres undefined),1,3,0,4,.,.
